{"source": "PubChem BioAssay (Tox21)", "note": "Records with an inconclusive call do not appear. A number with no mark means an inactive call. Active and inactive are the calls of the source. Unless noted, calls follow the shape of the dose curve; as a rule, active = well fitted curve in the direction sought with a large enough effect in the repeat runs; inconclusive = weak or mixed curves; inactive = no such curve, though single readings can be large; an effect the other way counts as inactive or inconclusive. Non-standard residues stand in square brackets, D forms with d. Residues, ends and D or L forms follow the SMILES beside them. *: point of attachment. Sta = CC(C)C[C@H](N)[C@@H](O)CC(=O)O; Isovaleryl = CC(C)CC(=O)*", "data": [{"system": "not listed separately", "assay": "qHTS assay to identify small molecule antagonists of the estrogen receptor alpha (ER-alpha) signaling pathway using the BG1 cell line (AID 743080; calls by dose curve;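 also: BG1 cells stimulated with 17beta-estradiol alongside compound; % is scaled to controls: 0 for no effect and ±100 for the full control effect; nearly all actives have a fitted effect of over 25% in size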)", "details": "BG1Luc4E2 ERE-luciferase antagonist mode, luminescence; series mostly up to 70.3 µM; activity change, negative = inhibition: at the top concentration", "method_in_brief": "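BG1-Luc-4E2 cells (endogenous full-length ER-alpha, 4xERE luciferase) hormone-starved 5 days in charcoal-stripped FBS, plated 4,000/well for 24 h, then compound plus 17beta-estradiol for 21.5 h at 37 C; ONE-Glo luminescence read.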", "values": [{"smiles": "CCC(C)(C)C", "activity change, negative = inhibition": "0.344% [at 95 µM]"}, {"smiles": "CC(C)(O)c1ccc(C(C)(C)O)cc1", "activity change, negative = inhibition": "5.71%"}, {"smiles": "O=C(O)Cc1c(Cl)ccc(Cl)c1Cl", "activity change, negative = inhibition": "3.35%"}, {"smiles": "C[Si](C)(C)O[Si](O)(O)O", "activity change, negative = inhibition": "-1.47%"}, {"smiles": "CC/C=C\\CCCCCCCCCCOC(C)=O", "activity change, negative = inhibition": "3.32%"}, {"smiles": "CCO[Si](CC(C)C)(OCC)OCC", "activity change, negative = inhibition": "2.44%"}, {"smiles": "C=CCOC(=O)CCCCCCCC", "activity change, negative = inhibition": "-1.1% [at 95 µM]"}, {"smiles": "COc1cc2nc(N3CCN(C(=O)C4CCCO4)CC3)nc(N)c2cc1OC", "note": "(centres undefined)", "activity change, negative = inhibition": "1.59%"}, {"smiles": "Nc1nc(Cl)cc(Cl)n1", "activity change, negative = inhibition": "-0.486%"}, {"smiles": "CN1CCN(C(=O)C2CCCCC2)CC1", "activity change, negative = inhibition": "-0.897%"}, {"smiles": "CCCC(=O)CC", "activity change, negative = inhibition": "0.0167% [at 95 µM]"}, {"smiles": "O=P(O)(O)C(O)(Cc1cccnc1)P(=O)(O)O", "activity change, negative = inhibition": "14%"}, {"smiles": "CN(C)c1cc(NC(=O)CNC(C)(C)C)c(O)c2c1C[C@H]1C[C@H]3[C@H](N(C)C)C(=O)C(C(N)=O)=C(O)[C@@]3(O)C(=O)C1=C2O", "activity change, negative = inhibition": "-0.552%"}, {"smiles": "CC(O)CCCCn1c(=O)c2c(ncn2C)n(C)c1=O", "note": "(centres undefined)", "activity change, negative = inhibition": "0.47%"}, {"smiles": "c1coc(Cn2cccc2)c1", "activity change, negative = inhibition": "-1.03%"}, {"smiles": "Nc1cc(S(=O)(=O)O)ccc1O", "activity change, negative = inhibition": "0.555%"}, {"smiles": "O=C(O)Cc1ccccc1Oc1ccc(Cl)cc1Cl", "activity change, negative = inhibition": "-13.1%"}, {"smiles": "CC(=O)OC1CCC(C(C)(C)C)CC1", "note": "(centres undefined)", "activity change, negative = inhibition": "3.02%"}, {"smiles": "CN(C)CCCN(C)C", "activity change, negative = inhibition": "2.33% [at 8.47 µM]"}, {"smiles": "CCCCN(CCCC)CCCCCCN(CCCC)CCCC", "activity change, negative = inhibition": "-0.0303%"}, {"smiles": "Cc1ccccc1OCC(=O)O", "activity change, negative = inhibition": "-0.421%"}, {"smiles": "C/C=C(\\C)C(=O)OC/C=C(\\C)CCC=C(C)C", "activity change, negative = inhibition": "-16.3%"}, {"smiles": "CC(C)(C)C(=O)CCc1ccc(Cl)cc1", "activity change, negative = inhibition": "5.11%"}, {"smiles": "CCC(=O)OCCOc1ccccc1", "activity change, negative = inhibition": "11.4%"}, {"smiles": "CSC(=O)c1cccc2nnsc12", "activity change, negative = inhibition": "-3.73%"}, {"smiles": "C/C=C(\\C)C=O", "activity change, negative = inhibition": "2.59% [at 95 µM]"}, {"smiles": "CCCCCCCCCCCBr", "activity change, negative = inhibition": "-0.58%"}]}, {"system": "not listed separately", "assay": "qHTS assay to identify small molecule antagonists of the estrogen receptor alpha (ER-alpha) signaling pathway using the BG1 cell line - cell viability counter screen (AID 743081);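 also: compound given together with 17beta-estradiol as the ER stimulus; % is scaled to controls: 0 for no effect and ±100 for the full control effect; nearly all actives have a fitted effect of over 45% in size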", "details": "BG1Luc4E2 viability, CellTiter-Fluor, 22 h; series mostly up to 70.3 µM; activity change, negative = cytotoxicity: at the top concentration", "values": [{"smiles": "CCC(C)(C)C", "activity change, negative = cytotoxicity": "-0.0084% [at 95 µM]"}, {"smiles": "CC(C)(O)c1ccc(C(C)(C)O)cc1", "activity change, negative = cytotoxicity": "4.21%"}, {"smiles": "O=C(O)Cc1c(Cl)ccc(Cl)c1Cl", "activity change, negative = cytotoxicity": "-1.13%"}, {"smiles": "C[Si](C)(C)O[Si](O)(O)O", "activity change, negative = cytotoxicity": "-3.07%"}, {"smiles": "CC/C=C\\CCCCCCCCCCOC(C)=O", "activity change, negative = cytotoxicity": "-1.43%"}, {"smiles": "CCO[Si](CC(C)C)(OCC)OCC", "activity change, negative = cytotoxicity": "0.111%"}, {"smiles": "C=CCOC(=O)CCCCCCCC", "activity change, negative = cytotoxicity": "0.915% [at 95 µM]"}, {"smiles": "COc1cc2nc(N3CCN(C(=O)C4CCCO4)CC3)nc(N)c2cc1OC", "note": "(centres undefined)", "activity change, negative = cytotoxicity": "0.806%"}, {"smiles": "Nc1nc(Cl)cc(Cl)n1", "activity change, negative = cytotoxicity": "-6.26%"}, {"smiles": "CN1CCN(C(=O)C2CCCCC2)CC1", "activity change, negative = cytotoxicity": "1.01%"}, {"smiles": "CCCC(=O)CC", "activity change, negative = cytotoxicity": "8.66% [at 95 µM]"}, {"smiles": "O=P(O)(O)C(O)(Cc1cccnc1)P(=O)(O)O", "activity change, negative = cytotoxicity": "14.3%"}, {"smiles": "CN(C)c1cc(NC(=O)CNC(C)(C)C)c(O)c2c1C[C@H]1C[C@H]3[C@H](N(C)C)C(=O)C(C(N)=O)=C(O)[C@@]3(O)C(=O)C1=C2O", "activity change, negative = cytotoxicity": "-6.62%"}, {"smiles": "CCCCCCCCCCCCCCCC/C=C/C1CC(=O)OC1=O", "note": "(centres undefined)", "activity change, negative = cytotoxicity": "-4.89%"}, {"smiles": "CC(O)CCCCn1c(=O)c2c(ncn2C)n(C)c1=O", "note": "(centres undefined)", "activity change, negative = cytotoxicity": "3.54%"}, {"smiles": "c1coc(Cn2cccc2)c1", "activity change, negative = cytotoxicity": "1.3%"}, {"smiles": "Nc1cc(S(=O)(=O)O)ccc1O", "activity change, negative = cytotoxicity": "-0.837%"}, {"smiles": "CC12CCCC=C1C(=O)OC2=O", "note": "(centres undefined)", "activity change, negative = cytotoxicity": "15.7%"}, {"smiles": "Cc1cc(N)no1", "activity change, negative = cytotoxicity": "-1.86% [at 95 µM]"}, {"smiles": "O=C(O)Cc1ccccc1Oc1ccc(Cl)cc1Cl", "activity change, negative = cytotoxicity": "-13.5%"}, {"smiles": "CC(=O)OC1CCC(C(C)(C)C)CC1", "note": "(centres undefined)", "activity change, negative = cytotoxicity": "-5.08%"}, {"smiles": "CN(C)CCCN(C)C", "activity change, negative = cytotoxicity": "12.4% [at 8.47 µM]"}, {"smiles": "Cc1ccc(O)c(C(=O)c2ccccc2)c1", "activity change, negative = cytotoxicity": "-0.311% [at 95 µM]"}, {"smiles": "CC(=O)c1c(C)cc(C(C)(C)C)cc1C", "activity change, negative = cytotoxicity": "-1.29%"}, {"smiles": "CCCCN(CCCC)CCCCCCN(CCCC)CCCC", "activity change, negative = cytotoxicity": "3.37%"}, {"smiles": "CCOC(=O)c1ccc(N(C)C)cc1", "activity change, negative = cytotoxicity": "5.61%"}, {"smiles": "Cc1ccccc1OCC(=O)O", "activity change, negative = cytotoxicity": "2.22%"}, {"smiles": "C/C=C(\\C)C(=O)OC/C=C(\\C)CCC=C(C)C", "activity change, negative = cytotoxicity": "-3.58%"}, {"smiles": "CC(C)(C)C(=O)CCc1ccc(Cl)cc1", "activity change, negative = cytotoxicity": "2.97%"}, {"smiles": "CCC(=O)OCCOc1ccccc1", "activity change, negative = cytotoxicity": "-2.59%"}, {"smiles": "CSC(=O)c1cccc2nnsc12", "activity change, negative = cytotoxicity": "15.5%"}, {"smiles": "C/C=C(\\C)C=O", "activity change, negative = cytotoxicity": "4.82% [at 95 µM]"}, {"smiles": "CCCCCCCCCCCBr", "activity change, negative = cytotoxicity": "-1.3%"}, {"smiles": "CC(C)CC(=O)N[C@H](C(=O)N[C@H](C(=O)N[C@@H](CC(C)C)[C@@H](O)CC(=O)N[C@@H](C)C(=O)N[C@@H](CC(C)C)[C@@H](O)CC(=O)O)C(C)C)C(C)C", "note": "(Isovaleryl-VV[Sta]A[Sta]-OH)", "activity change, negative = cytotoxicity": "-6.28%"}]}, {"target": "Aromatase (Homo sapiens) (UniProt P11511)", "sequence (P11511 whole entry, looked up)": "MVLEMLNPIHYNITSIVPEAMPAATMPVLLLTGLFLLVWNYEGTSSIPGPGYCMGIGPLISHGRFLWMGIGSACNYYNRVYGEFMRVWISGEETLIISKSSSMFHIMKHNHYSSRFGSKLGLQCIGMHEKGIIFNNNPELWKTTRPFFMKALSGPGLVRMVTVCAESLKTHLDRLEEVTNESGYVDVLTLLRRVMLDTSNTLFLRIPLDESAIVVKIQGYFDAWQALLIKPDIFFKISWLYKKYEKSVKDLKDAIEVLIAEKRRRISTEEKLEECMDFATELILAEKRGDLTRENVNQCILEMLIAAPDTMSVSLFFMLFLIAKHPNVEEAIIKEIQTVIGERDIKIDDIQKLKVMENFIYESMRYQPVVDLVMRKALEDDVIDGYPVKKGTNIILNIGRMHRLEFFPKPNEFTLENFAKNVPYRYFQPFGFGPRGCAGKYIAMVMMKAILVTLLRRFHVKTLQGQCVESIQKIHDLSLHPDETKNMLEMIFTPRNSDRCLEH", "assay": "qHTS assay to identify aromatase inhibitors (AID 743083); also: nearly all actives have a fitted effect of over 55% in size; also: potency is read from the fitted curve at half-maximal effect; as to activity, negative = inhibition: % is scaled to controls: 0 for no effect and ±100 for the full control effect", "details": "MCF-7 aro ERE, testosterone-driven ERE luciferase, 24 h; series mostly up to 70.3 µM; activity, negative = inhibition: at the top concentration", "values": [{"smiles": "CCC(C)(C)C", "activity, negative = inhibition": "1.17% [at 95 µM]"}, {"smiles": "CC(C)(O)c1ccc(C(C)(C)O)cc1", "activity, negative = inhibition": "11.1%"}, {"smiles": "O=C(O)Cc1c(Cl)ccc(Cl)c1Cl", "activity, negative = inhibition": "1.13%"}, {"smiles": "C[Si](C)(C)O[Si](O)(O)O", "activity, negative = inhibition": "20.2%"}, {"smiles": "CC/C=C\\CCCCCCCCCCOC(C)=O", "activity, negative = inhibition": "7.77%"}, {"smiles": "CCO[Si](CC(C)C)(OCC)OCC", "activity, negative = inhibition": "-10.8%"}, {"smiles": "C=CCOC(=O)CCCCCCCC", "activity, negative = inhibition": "11.3% [at 95 µM]"}, {"smiles": "COc1cc2nc(N3CCN(C(=O)C4CCCO4)CC3)nc(N)c2cc1OC", "note": "(centres undefined)", "activity, negative = inhibition": "14.4%"}, {"smiles": "Nc1nc(Cl)cc(Cl)n1", "activity, negative = inhibition": "6.53%"}, {"smiles": "CN1CCN(C(=O)C2CCCCC2)CC1", "activity, negative = inhibition": "7.14%"}, {"smiles": "CCCC(=O)CC", "activity, negative = inhibition": "5.52% [at 95 µM]"}, {"smiles": "O=P(O)(O)C(O)(Cc1cccnc1)P(=O)(O)O", "activity, negative = inhibition": "4.43%"}, {"smiles": "CN(C)c1cc(NC(=O)CNC(C)(C)C)c(O)c2c1C[C@H]1C[C@H]3[C@H](N(C)C)C(=O)C(C(N)=O)=C(O)[C@@]3(O)C(=O)C1=C2O", "activity, negative = inhibition": "-10.1%"}, {"smiles": "CCCCCCCCCCCCCCCC/C=C/C1CC(=O)OC1=O", "note": "(centres undefined)", "activity, negative = inhibition": "14.8%"}, {"smiles": "CC(O)CCCCn1c(=O)c2c(ncn2C)n(C)c1=O", "note": "(centres undefined)", "activity, negative = inhibition": "-8.11%"}, {"smiles": "c1coc(Cn2cccc2)c1", "activity, negative = inhibition": "-0.67%"}, {"smiles": "Nc1cc(S(=O)(=O)O)ccc1O", "activity, negative = inhibition": "7.09%"}, {"smiles": "CC12CCCC=C1C(=O)OC2=O", "note": "(centres undefined)", "activity, negative = inhibition": "7.42%"}, {"smiles": "O=C(O)Cc1ccccc1Oc1ccc(Cl)cc1Cl", "activity, negative = inhibition": "-0.801%"}, {"smiles": "CC(=O)OC1CCC(C(C)(C)C)CC1", "note": "(centres undefined)", "activity, negative = inhibition": "8.9%"}, {"smiles": "CN(C)CCCN(C)C", "activity, negative = inhibition": "7.56% [at 8.47 µM]"}, {"smiles": "Cc1ccc(O)c(C(=O)c2ccccc2)c1", "Potency": "55 µM (active)"}, {"smiles": "CC(=O)c1c(C)cc(C(C)(C)C)cc1C", "activity, negative = inhibition": "-3.71%"}, {"smiles": "CCCCN(CCCC)CCCCCCN(CCCC)CCCC", "activity, negative = inhibition": "6.45%"}, {"smiles": "CCOC(=O)c1ccc(N(C)C)cc1", "activity, negative = inhibition": "62%"}, {"smiles": "Cc1ccccc1OCC(=O)O", "activity, negative = inhibition": "7.1%"}, {"smiles": "C/C=C(\\C)C(=O)OC/C=C(\\C)CCC=C(C)C", "activity, negative = inhibition": "-16.7%"}, {"smiles": "CC(C)(C)C(=O)CCc1ccc(Cl)cc1", "activity, negative = inhibition": "-3.55%"}, {"smiles": "CCC(=O)OCCOc1ccccc1", "activity, negative = inhibition": "1.72%"}, {"smiles": "CSC(=O)c1cccc2nnsc12", "activity, negative = inhibition": "-11.6%"}, {"smiles": "C/C=C(\\C)C=O", "activity, negative = inhibition": "6.29% [at 95 µM]"}, {"smiles": "CCCCCCCCCCCBr", "activity, negative = inhibition": "9.55%"}, {"smiles": "CC(C)CC(=O)N[C@H](C(=O)N[C@H](C(=O)N[C@@H](CC(C)C)[C@@H](O)CC(=O)N[C@@H](C)C(=O)N[C@@H](CC(C)C)[C@@H](O)CC(=O)O)C(C)C)C(C)C", "note": "(Isovaleryl-VV[Sta]A[Sta]-OH)", "activity, negative = inhibition": "-6.98%"}]}]}
